This is a sample that favours compounds with a hit; in the whole collection about 8.2% have one here.
KB-3-1 tox: kills parental KB-3-1 adenocarcinoma cells; KB-3-1 viability, CellTiter-Glo ATP luminescence, 72 h; 400,000 compounds, 1.4% hits; AID 1347075; Potency, µM (titrated, usually from 46.1 µM), hits mostly cytotoxic; also: nearly all actives have a fitted effect of over 60% in size
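Parental KB-3-1 adenocarcinoma cells in phenol-red-free DMEM with 10% FBS were pin-treated with compounds at several concentrations, incubated 72 h at 37 °C, and viability read by CellTiter-Glo luminescence; concentration-effect curves were fitted after normalization.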
SW480 rerep: inducers of DNA re-replication in SW480 colon cancer cells | Potency, µM (titrated, usually from 46.1 µM), usual class: activators | AID 624297 | 340,000 compounds, 1.8% hits | SW480 DNA re-replication, Hoechst DNA content imaging, 48 h; also: nearly all actives have a fitted effect of over 55% in size
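Hoechst fluorescence of nuclei (405 nm excitation, 500-530 nm emission) measured by plate-scanning imager after 48 hr compound exposure at 37 C; re-replication scored as increased number of nuclei with elevated intensity.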
MCF10A rerep: DNA re-replication induction in MCF 10a cells; AID 624296; 350,000 compounds, 2.9% hits; MCF 10A DNA re-replication, Hoechst nuclear intensity, 48 h; Potency, µM (highest dose often 46.1 µM), usual class: activators; also: nearly all actives have a fitted effect of over 50% in size
KB-V1 MDR tox: KB-V1 MDR subline cytotoxicity. KB-V1 MDR cells viability, CellTiter-Glo, 72 h. Potency, µM (top dose mostly 46.1 µM), actives largely listed as cytotoxic. 400,000 compounds, 3.4% hits; also: nearly all actives have a fitted effect of over 60% in size
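Cells of the MDR subline KB-V1 are plated, dosed with compound at multiple concentrations, and incubated 72 h at 37 degrees C; CellTiter-Glo is then added and luminescence read after 10 min.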
ELG1 repair inh: inhibitors of ELG1-dependent DNA repair in HEK293T cells; HEK293T ELG1-luciferase reporter, luminescence, 16 h; DNA damage induced by 5-fluorouridine; Potency, µM (titrated, usually from 46.1 µM), actives largely listed as inhibitors; 330,000 compounds, 2.3% hits; also: nearly all actives have a fitted effect of over 55% in size
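Overnight (16 hr) co-exposure of 2,000 cells/well to 5-fluorouridine and compound at 37 °C preceded detection. Luciferase was quantified via ONE-Glo luminescence; loss of signal denotes inhibition.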
Large screens that a line does not name were inactive. Calls follow the shape of the dose curve; as a rule, active = well fitted curve in the direction sought with a large enough effect; inconclusive = small, poorly fitted or top-dose-only effect, or another doubt; inactive = no such curve, though single readings can be large; an effect the other way counts as inactive or inconclusive.

Cc1ccc(C)n1-c1ccc(C(=O)/C=C/N(C)C)cc1	SW480 rerep inconclusive, MCF10A rerep 23µM, ELG1 repair inh inconclusive
CCSc1nnc(NC(=O)C2CCN(S(=O)(=O)c3c(C)c(C)cc(C)c3C)CC2)s1	none (no result: KB-3-1 tox, KB-V1 MDR tox)
CCOC(=O)N1CCN(C(=O)/C(=C/c2ccc(Br)cc2)NC(=O)c2ccc(OC)cc2)CC1	KB-V1 MDR tox 18µM
COc1ccccc1-c1noc(-c2ccc(NCc3ccco3)c([N+](=O)[O-])c2)n1	none (no result: SW480 rerep, MCF10A rerep, ELG1 repair inh)
CCc1ccc(NC(=O)c2sc3nc(C)nc(N4CCN(c5ccccn5)CC4)c3c2C)cc1	MCF10A rerep inconclusive, KB-V1 MDR tox inconclusive
O=C(Nc1ccccc1-c1ccccc1)c1ccc(Cl)c([N+](=O)[O-])c1	KB-3-1 tox 16.4µM, MCF10A rerep 9.2µM
COc1cccc(C(=O)Nc2nc(-c3ccc(S(=O)(=O)N4CCOCC4)cc3)cs2)c1	ELG1 repair inh inconclusive
COc1cc(C(=O)NC(=S)N(C)Cc2ccccc2)cc(OC)c1OC	ELG1 repair inh inconclusive
O=C(NCCN1C(=O)S/C(=C\c2ccc(Cl)c([N+](=O)[O-])c2)C1=O)C1=COCCO1	KB-3-1 tox inconclusive, MCF10A rerep 3.7µM, ELG1 repair inh inconclusive
CCOC(=O)c1cc(C(C)C)sc1NC(=O)COC(=O)CCS(=O)(=O)c1ccccc1	SW480 rerep inconclusive, KB-V1 MDR tox 18.4µM
COc1ccc(-c2noc(CCC(=O)NCCCN3CCN(c4ccccc4F)CC3)n2)cc1	ELG1 repair inh inconclusive
CC(OC(=O)/C=C/c1ccco1)C(=O)Nc1cccc([N+](=O)[O-])c1 (stereo unspecified)	KB-3-1 tox inconclusive, SW480 rerep inconclusive, KB-V1 MDR tox 18µM
CCOc1cc(/C=C2/C(=N)N3C=CSC3=NC2=O)ccc1OCCCOc1ccccc1C	SW480 rerep inconclusive, MCF10A rerep 3.26µM, ELG1 repair inh inconclusive
CCOc1ccc(CN(C)C(=O)[C@H](Cc2ccccc2)NC(=O)OCc2ccccc2)cc1OC	KB-3-1 tox inconclusive, MCF10A rerep inconclusive, KB-V1 MDR tox 10.3µM, ELG1 repair inh inconclusive
O=C(c1ccncc1)N1CCN(c2ccc(F)cc2)CC1	none
CCOc1ccccc1C(=O)Nc1ccccc1O	ELG1 repair inh inconclusive
COC(=O)c1ccccc1NC(=O)c1cc(C)nc2c1c(C)nn2-c1ccc(C)cc1	none (no result: SW480 rerep, MCF10A rerep, ELG1 repair inh)
COCc1[nH]nc2c1C(c1ccc(OC)c(OC)c1)C(C#N)=C(N)O2 (stereo unspecified)	ELG1 repair inh inconclusive
CCOC(=O)[C@H]1[C@H]2COc3ccc(OC)cc3[C@@H]2N2C(=O)c3cc(OC)ccc3NC(=O)[C@@]12C	SW480 rerep 6.5µM, KB-V1 MDR tox inconclusive
OC(COC(c1ccc(Cl)cc1)c1ccc(Cl)cc1)CN1CCCC1 (stereo unspecified)	KB-3-1 tox inconclusive, SW480 rerep inconclusive, MCF10A rerep inconclusive (no result: ELG1 repair inh)
COc1ccccc1[C@H]1C(c2cccc(Cl)c2)=NN(c2ccccc2)[C@@H]1CO	SW480 rerep inconclusive, MCF10A rerep inconclusive, ELG1 repair inh inconclusive
Cc1ccccc1Cn1c(=O)n(-c2ccc(Cl)cc2)c(=O)c2c3c(sc21)CCCC3	none (no result: SW480 rerep, MCF10A rerep, ELG1 repair inh)
O=C(CCC(=O)N1CC2CCCN2c2ccccc21)NCc1ccc(Cl)cc1 (stereo unspecified)	none (no result: SW480 rerep, MCF10A rerep, ELG1 repair inh)
O=C(Cc1cccs1)Nc1nnc(-c2ccccc2)s1	MCF10A rerep 0.65µM, ELG1 repair inh inconclusive
COc1cc(NC(=O)Cn2ncc(Cl)c(Cl)c2=O)c(C)cc1[N+](=O)[O-]	SW480 rerep inconclusive, MCF10A rerep 3.66µM, ELG1 repair inh inconclusive
N=c1c(C(=O)NC2CCCC2)cc2c(=O)n3ccccc3nc2n1C1CCCCC1	SW480 rerep 4.6µM, MCF10A rerep 2.9µM, KB-V1 MDR tox inconclusive
COc1ccc(N2C(=NC(=O)c3ccccc3)SC3CS(=O)(=O)CC32)cc1 (stereo unspecified)	none
CC(C(=O)NCC1CCCO1)N(C(=O)c1snc(C(N)=O)c1N)c1ccccc1 (stereo unspecified)	none
CCCCn1nc(C(=O)Nc2ccc(-n3cnnn3)cc2)c2ccccc2c1=O	SW480 rerep inconclusive, KB-V1 MDR tox inconclusive, ELG1 repair inh 7.3µM
COc1ccccc1-n1c(SCC(=O)Nc2ccc3c(c2)OCO3)nc2c(c1=O)SCC2	KB-V1 MDR tox 7.3µM

Screening data (PubChem BioAssay)
